Source: PubChem BioAssay
Shown are actives, neighbours in structure and some others; about 6.2% of the full set was active somewhere.
Lassa entry inh: qHTS for Inhibitors of binding or entry into cells for Lassa Virus. Lassa virus pseudotype entry inhibition, cell reporter. Potency, µM (highest dose often 37.9 µM), without a hit: at the highest dose activity change, negative = inhibition, hits mostly inhibitors. 300,000 compounds, 1.2% hits. AID 540256, 2011; calls by dose curve; tested in HEK293 cells; also: potency is read from the fitted curve at half-maximal effect; nearly all actives have a fitted effect of over 50% in size
HCMV inh: qHTS Assay for inhibitors of the human cytomegalovirus (HCMV); HFF cells, HCMV-luciferase reporter, 72 h; active compounds read low; activity change, negative = inhibition, % at 57.5 µM; 410,000 compounds, 4.5% hits; in the data active = activity change below about -60%; inconclusive = no clear call, values can overlap the other calls; inactive = above about -39%
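Two-dose cell screen: HFF monolayers treated with compounds and infected with luciferase-expressing HCMV at 1 PFU/cell, 72 h at 37C, then lysed for luciferase measurement.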
FMDV inh: High Throughput Screening for Foot and Mouth Disease Virus Antivirals; Potency, µM (highest dose often 57.9 µM), for the others: at the highest dose activity change, negative = inhibition, most hits filed as inhibitors; FMDV antiviral cell-based qHTS; 410,000 compounds, 1.2% hits; AID 1159524, 2015; calls by dose curve; tested in HEK293T cells; also: read-out not given here; potency is read from the fitted curve at half-maximal effect; nearly all actives have a fitted effect of over 45% in size
MARV entry inh: qHTS for inhibitors of binding or entry into cells for Marburg Virus; Potency, µM (highest dose often 37.8 µM), for inactives: at the top dose activity change, negative = inhibition, most hits filed as inhibitors; Marburg virus pseudotyped entry inhibition, cell reporter; 300,000 compounds, 1.8% hits; calls by dose curve; tested in HEK293 cells; also: potency is read from the fitted curve at half-maximal effect
Numbers without * were called inactive; u = inconclusive; x = no result given; [ ] = remark or other dose. % is scaled to controls: 0 for no effect and ±100 for the full control effect.

SMILES	Lassa entry inh	HCMV inh	FMDV inh	MARV entry inh
O=C(NCc1ccccc1F)C1CCCN(S(=O)(=O)c2ccc(-n3cnnn3)cc2)C1 (configuration not stated)	-15.5%	-76.7*	u	7.5%[46.1 µM]
CCOc1ccc(N(CC(=O)NC2CCCCC2)C(=O)CSc2nnc(COc3ccccc3)o2)cc1	-5.2%	27.4	-17.6%	-9.1%[46.1 µM]
CCOc1cccc(/C=C/c2ccc3cccc(O)c3n2)c1O	u	-100.1*	-1.0%	u
CCOc1cccc2c1OC1(C)CC2NC(=O)N1c1cccc(Cl)c1 (configuration not stated)	22.0%	-14.9	0.0%	-21.2%
c1ccc(OCCOc2ncnc3ccccc23)cc1	u	68.4	56.8%	1.0%
Cc1cc(C)cc(OC(C)C(=O)Nc2nonc2-c2ccc(Br)cc2)c1 (configuration not stated)	10.8%[46.1 µM]	-62.0*	-29.8%	-2.9%[46.1 µM]
COc1cc(C(=O)OCC(=O)Nc2ccc(SC(F)F)cc2)cc(OC)c1OC	0.0%	14.3	35.5µM*	u
CCC1CN2CCc3cc(OC)c(OC)cc3C2CC1CC1c2cc(OC)c(OC)cc2CCN1C(=O)C(Cc1c[nH]c2ccccc12)NC(=O)OC(C)(C)C (configuration not stated)	u	u	-17.6%	u
CC(C)C(C)NC(=O)COc1ccc(Sc2ccc(OCC(=O)NC(C)C(C)C)cc2)cc1 (configuration not stated)	u	-88.1*	u	u
O=C(C[C@@H]1C/C=C\C[C@H](NC(=O)OCC2c3ccccc3-c3ccccc32)C(=O)OC[C@H]2CCCN2C1=O)N[C@H](CO)Cc1ccccc1	x	-11.4	u	x
COc1ccccc1N1CCN(CC(=O)Nc2ccccc2C(=O)NC(C)c2ccccc2)CC1 (configuration not stated)	u	17.5	-31.8%	u
Cc1ccc(NC(=O)COC(=O)c2ccco2)cc1	x	15.3	5.8%	x
Cc1cc(Cl)ccc1C(=O)C1CCCN(C2CCSCC2)C1 (configuration not stated)	u	u	-2.7%	10µM*
Cc1cccc(-n2ncc3c(N4CCC(C)CC4)ncnc32)c1	x	147.1	3.9%	x
CCN(c1ccc(NC(=O)c2ccc(N3CCCC3=O)cc2)cc1)C(C)C	u	-70.1*	u	u
Cc1ccc2nc(NC(=O)CCCC(=O)O)sc2c1	x	u	7.94µM*	x
COc1cc(OC)cc(-c2nc3ccccc3c(=O)n2OC(=O)c2ccccc2C)c1	11.2µM*	-33.7	-25.6%	u
CC(C)(C(=O)N1CCC1(C)C(=O)NS(=O)(=O)c1ccc(Cl)s1)c1ccccc1 (configuration not stated)	x	4.9	39.7%	x
Cn1c(=O)c2c(nc(SCC(=O)Nc3ccccc3)n2C)n(C)c1=O	x	-6.2	-26.6%	x
COc1ccc(C(=O)COC(=O)CNC(=O)c2cccc(OC(F)F)c2)cc1	10.6%	-6.4	-15.8%	-6.4%
Cc1onc(-c2ccccc2)c1C(=O)NC(=S)NNC(=O)c1ccc(O)cc1	u	6.3	u	u
COC(=O)c1cc2ccccc2c(-c2c(OC)c(C(=O)OC)cc3ccccc23)c1OC	u	u	-23.8%	6.51µM*
O=C1CC(N2CCC(n3c(=O)[nH]c4ccccc43)CC2)C(=O)N1Cc1ccccc1 (configuration not stated)	17.7%	-27.8	-26.4%	28.2%
Cc1ccccc1C(=O)N1CCN(c2ccc(NC(=O)c3ccc4c(c3)OCCO4)cc2)CC1	u	-89.2*	7.08µM*	5.01µM*
O=C(Nc1ccc(F)cc1)NC1CCN(Cc2c(F)cccc2Cl)CC1	u	-20.6	-31.5%	-1.5%[46.1 µM]
SMILES	Lassa entry inh	HCMV inh	FMDV inh	MARV entry inh
C=CCN1C(=O)NC(=O)C(CCc2ccncc2)(CCc2ccncc2)C1=O	14.4%	-2.7	2.6%	5.9%[46.1 µM]
CNc1ncnc(Sc2nc(N)nc3nc[nH]c23)c1[N+](=O)[O-]	2.51µM*	-76.6*	u	u
CC(=NNc1nc2ccccc2s1)c1ccncn1	u	-100.4*	0.0%	u
CCC(=O)N1CCN(c2ccc(NC(=O)c3ccco3)cc2Cl)CC1	u	99.5	19.7%	17.8%
COc1cc(CC(=O)Nc2cccc(S(=O)(=O)N(C)c3ccccc3)c2)cc(OC)c1OC	x	u	22.4µM*	x
CC(=O)Nc1ccc(C2Sc3ccccc3NC3=C2C(=O)c2ccccc23)cc1 (configuration not stated)	7.8%[46.1 µM]	-28.6	126.1%	u
C=CCON/C(CCC)=C1\C(=O)CC(C)(C)CC1=NC	-7.9%	60.9	16.6%	13.8%[46.1 µM]
CC(C)=CCCC(C)=CCN1C(=O)[C@@]2(CC(C)=CC[C@@H](C)O2)c2c(Br)cccc21	x	x	x	0.1%[14.2 µM]
CCC1CCCN1Cn1cnc2c([nH]c3ccccc32)c1=O (configuration not stated)	6.5%	10.0	0.0%	-12.6%
COc1cc(C(=O)N2CCC(N3CCN(C)CC3)CC2)ccc1Nc1ncc2c(n1)N(C)c1ccccc1C(=O)N2C	x	-72.7*	x	x
Cc1nn(C(C)C(=O)NC2CCC(C)CC2)c(=O)c2c1sc1ccccc12 (configuration not stated)	-27.1%[46.1 µM]	-22.2	14.8%	u
Cc1cc(N/N=C/c2ccccc2)nc(N2CCOCC2)n1	6.2%	18.6	8.8%	1.58µM*
Cc1ccc(OC(=O)CN2C(=O)c3ccccc3C2=O)cc1C	24.0%[46.1 µM]	-61.0*	-11.7%	20.3%[46.1 µM]
CC(C)c1ccc(CN2CCN(C(=O)CSc3nnnn3C3CC3)CC2)cc1	x	-90.4*	u	x
CCC(C(=O)Nc1ccsc1C(=O)OC)c1ccccc1 (configuration not stated)	15.3%	-67.3*	u	9.7%[46.1 µM]
CC(=O)SC(C)CC(=O)NCc1ccccc1 (configuration not stated)	11.9%	-33.8	x	11.8%
CCCn1cc(S(=O)(=O)CC(=O)Nc2ccc(OC)cc2OC)c2ccccc21	-12.5%	x	x	-16.5%
Cc1ccc(/C=C/c2ccc(N(C)C)cc2)[n+](C)c1	x	-98.3*	-17.4%	x
Cn1ccnc1/C(=N\NC(=O)c1ccc(O)cc1)c1cccc([N+](=O)[O-])c1	-19.5%[46.1 µM]	-23.8	-4.9%	15.6%[46.1 µM]
CC(C)c1ccc(C(=O)NC2=NCCS2)cc1	16.4µM*	67.8	-13.5%	7.31µM*
COC(=O)c1scc(-c2ccc(C)cc2)c1S(=O)(=O)Nc1c(C)cc(C)cc1C	-2.6%[46.1 µM]	18.5	19.9%	x
O=C(CCCc1nc(-c2ccccc2)no1)NC1CCCC1	13.8%[46.1 µM]	10.8	-5.2%	-9.8%[46.1 µM]
Cc1ccc(N2CCN(/N=C/c3ccccc3)CC2)cc1	x	-10.4	32.1%	x
Cc1cccc(OCCn2nc(C(=O)O)c3ccccc3c2=O)c1	7.1%	6.1	-27.8%	15.4%[46.1 µM]
CCN1CCN(c2ccc(S(=O)(=O)N3CCCCC3)cc2NC(=O)c2ccc([N+](=O)[O-])o2)CC1	u	-27.7	-3.2%	u
SMILES	Lassa entry inh	HCMV inh	FMDV inh	MARV entry inh
O=C(c1cccc(S(=O)(=O)N2CCCCCC2)c1)N1CCN(c2ccccc2F)CC1	11.8%	16.8	u	0.7%
COc1c(C)cccc1C(=O)Nc1ccc(N2CCN(C(=O)c3ccccc3C)CC2)cc1	u	-35.6	u	u
COc1cccc(S(=O)(=O)N2CCN(C(=O)c3ccco3)CC2)c1	-3.1%[46.1 µM]	-85.5*	-20.6%	u
CC(=O)n1cc(N(C(=O)CCl)c2ccc(C)cc2)c2ccccc21	u	-97.4*	14.1µM*	7.08µM*
COc1cc(OC)c(N(C)S(=O)(=O)c2cccc(C(=O)Nc3nccs3)c2)cc1Cl	u	u	u	8.91µM*
COc1cc2c(cc1OC)C1CC(=O)C(CC(C)C)CN1CC2 (configuration not stated)	u	-61.5*	-27.4%	u
COc1cc(N2CCN(C(C)C)CC2)ccc1Nc1nc(Nc2ccc(F)cc2C(N)=O)c2cc[nH]c2n1	25µM*	x	x	x
COc1ccc(CNC(=O)c2ccccc2NS(C)(=O)=O)cc1	4.4%	u	-4.3%	-5.2%[46.1 µM]
